Measurements published in the OligoGym collection.
Also: reference of the scale not given here.

What follows are sequences tested against DPM2 (assay: pooled miR-30 sensor sort-seq; sequence = guide strand). Conditions: shRNA.
TACTTGTGGATGACATGCTGAC showed a sensor-assay potency score (higher = more potent) of -0.0583.
For ATACTTGTGGATGACATGCTGA, the sensor-assay potency score (higher = more potent) was -0.113.
TTGGTCTTCAGCATCACATAGG was tested, and the sensor-assay potency score (higher = more potent) was -0.278.
For TCTTGGTCTTCAGCATCACATA, the sensor-assay potency score (higher = more potent) was -1.79.

Each sequence was assayed against DPP3 in the same assay as above. Conditions: shRNA.
With TCGACCTCTTTGAAGAGCCGGG the sensor-assay potency score (higher = more potent) was -0.473.
With TTGTCCTGGATCCAGAAGCGGG the sensor-assay potency score (higher = more potent) was -1.46.
Work on TTGTAGTTGCCCATGTTGGAGT yielded a sensor-assay potency score (higher = more potent) of -1.16.
Sequence TTCCTTACGCAGCAGCACCGTG has a sensor-assay potency score (higher = more potent) of -1.18.
In the case of TAGTTGGGGATGTTGATGCCGG, the sensor-assay potency score (higher = more potent) is reported as -0.85.
AAGATCTCCAGCACTTGCGGGT was tested, and the sensor-assay potency score (higher = more potent) was -0.379.
TCGTCCTGTACGAAGAGCTTGC showed a sensor-assay potency score (higher = more potent) of -0.841.
With TGAAGCTCTCTATATACTGGGC the sensor-assay potency score (higher = more potent) was -0.35.
In the case of TTGTCCTTCTCAAAGGTTGGGG, the sensor-assay potency score (higher = more potent) is reported as -0.0545.
AAGTTGGGAACAAACTTGGTGT was tested, and the sensor-assay potency score (higher = more potent) was -0.148.
TTGGTGTCACCAAAGGACTTGT was tested, and the sensor-assay potency score (higher = more potent) was -0.525.
TGTTGGAGTAAACACCCGCGGC was tested, and the sensor-assay potency score (higher = more potent) was -1.37.
